The record followed here is PubChem BioAssay AID1779 (Sanford-Burnham Center for Chemical Genomics, 2009).

The structures appear in SMILES notation. Among all 290,000 compounds or so, about 160 (0.055%) were called active. Cut-off read from the data, not from the text of the source: active = inhibition above about 50%; inactive = the rest. The entries come from a sample that favours actives as a whole.

This assay deals with Tyrosine-protein phosphatase non-receptor type 22 (Homo sapiens) (UniProt Q9Y2R2). In words: inhibitors of LYP phosphatase, biochemical, fluorescence intensity, uHTS (AID 1779).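 Note: plate controls were vehicle with enzyme for no effect and no enzyme for full effect.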 The conditions noted are these: recombinant LYP phosphatase, at 11.5 µM, stronger effect = higher value.
Tyrosine-protein phosphatase non-receptor type 22 (Homo sapiens), sequence (Q9Y2R2 whole entry, looked up): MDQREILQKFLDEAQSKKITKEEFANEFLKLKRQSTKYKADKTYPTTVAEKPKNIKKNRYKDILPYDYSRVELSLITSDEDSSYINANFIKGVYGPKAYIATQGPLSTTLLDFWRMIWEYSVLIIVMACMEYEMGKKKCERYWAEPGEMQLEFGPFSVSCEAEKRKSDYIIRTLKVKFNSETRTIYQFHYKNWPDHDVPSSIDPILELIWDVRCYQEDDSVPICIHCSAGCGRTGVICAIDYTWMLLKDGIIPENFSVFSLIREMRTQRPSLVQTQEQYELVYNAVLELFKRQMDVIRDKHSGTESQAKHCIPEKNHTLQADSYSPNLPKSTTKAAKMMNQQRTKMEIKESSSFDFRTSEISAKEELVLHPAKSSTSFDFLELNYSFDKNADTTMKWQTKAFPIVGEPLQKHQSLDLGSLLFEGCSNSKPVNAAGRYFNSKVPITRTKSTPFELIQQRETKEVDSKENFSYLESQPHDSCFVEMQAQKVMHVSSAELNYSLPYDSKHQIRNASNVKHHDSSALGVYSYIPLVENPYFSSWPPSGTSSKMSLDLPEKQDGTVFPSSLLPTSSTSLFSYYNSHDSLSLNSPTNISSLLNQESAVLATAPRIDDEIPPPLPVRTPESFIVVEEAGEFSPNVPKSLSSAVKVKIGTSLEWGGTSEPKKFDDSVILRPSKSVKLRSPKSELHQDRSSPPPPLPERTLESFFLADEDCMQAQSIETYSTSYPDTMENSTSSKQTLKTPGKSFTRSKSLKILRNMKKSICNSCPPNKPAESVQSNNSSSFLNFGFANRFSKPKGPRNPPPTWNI
As to `COC(=O)C1CCN(Cc2ccc(OCCCN3CCN(c4ccc([N+](=O)[O-])cc4)CC3)cc2)CC1`, the inhibition is 78.6% (active).
The result for `Cc1ccccc1Cc1c(C)nc2ncnn2c1C` reads -9% (inactive); that for `CCCc1cc(-c2n[nH]c(=S)n2CC)cs1`, -1.3% (inactive); that for `Cc1csc2ncc(C(=O)N3CCCc4ccccc43)c(=O)n12`, -4% (inactive).
The figure for `O=C1CC(c2ccccc2)CN1C(=O)c1cccnc1` (stereo not given) is -10.4% (inactive); for `CCCN1C(=O)C2(C(C(=O)c3ccc(C)o3)=C(O)C(=O)N2CCCOC)c2ccccc21` (stereo not given) it is 3.3% (inactive).
The result for `COc1ccc2c(C)cc(N3CCOCC3)nc2c1` reads -0.1% (inactive).
`Cc1cc(=O)oc2cc(OCCSCCN3CCOCC3)ccc12`: the inhibition is -5.9% (inactive).
The result for `O=C(Nc1ccc(Cl)cc1)c1ccc(OC2CSC2)cc1` reads 67.9% (active).
The result for `O=C(Cn1c(=O)n(-c2cccc(C(F)(F)F)c2)c(=O)c2sccc21)NCC1CCCO1` (stereo not given) reads -9.3% (inactive); that for `COc1cc(/C=C2/NC(=O)NC2=O)cc(Br)c1OCc1ccc(C(=O)O)cc1`, 26.8% (inactive); that for `CCOC(=O)c1c(-c2ccc(-c3ccccc3)cc2)csc1NC(=O)C1C2CCC(O2)C1C(=O)O` (stereo not given), 20.8% (inactive).
With `Cc1cc2c(N=O)c(NO)ccc2[nH]1`, the inhibition was -4.6% (inactive).
`O=C(O)CCCNc1cc(N2CCN(C(=O)c3ccco3)CC2)c2noc3c2c1C(=O)c1ccccc1-3`: the inhibition is 2.4% (inactive).
`CCOC(=O)c1cc(-c2ccccc2)sc1NC(=S)Nc1cccc(C)n1`: the inhibition is 5.7% (inactive).
As for `CCOc1cc(/C=N\NC(=O)c2ccc(NC(=O)C(C)(C)C)cc2)ccc1OC(=O)c1ccc(C)cc1`, the inhibition was -4% (inactive).
The result for `Cc1cc2nc(Cl)c(Cl)nc2cc1C` reads -2.6% (inactive); that for `CCCc1nc(SCC(=O)c2ccc(OC)cc2)c2c(=O)n(C)c(=O)n(C)c2n1`, 7.4% (inactive).
The figure for `O=C(O)C1CCCCC1C(=O)Nc1ccc(Cl)cc1` (stereo not given) is -1.6% (inactive); for `COc1ccc(OC(C)C(=O)N2CC(C)OC(C)C2)cc1` (stereo not given) it is 63.6% (active).
`Cc1ccc(C)c(CN2C(=O)COc3ccccc32)c1`: the inhibition was -5.6% (inactive).
The figure for `Cc1ccc(CNS(=O)(=O)c2ccc(C(C)(C)C)cc2)n1C` is -5.6% (inactive); for `CC1(C)c2ccccc2N2CC(=O)N[C@@]21/C=C/C=C/c1ccccc1` it is 8.6% (inactive); for `N#C/C(=C\c1ccc(OCc2ccc(Br)cc2)cc1)C(=O)Nc1cccc(C(=O)O)c1` it is 93.4% (active).
In the case of `COc1ccc(CNC(=O)c2cc(-c3cc(C)ccc3O)n[nH]2)cc1`, the inhibition was -3.7% (inactive).
The figure for `Cc1c(N=Cc2cc(Br)cc(Br)c2O)cccc1C(=O)O` is -7.4% (inactive); for `O=C1NC(c2ccc(Br)cc2)=N/C1=C/c1ccco1` it is 9.9% (inactive).
The figure for `CCN(CC)C(=O)c1sc(NC(=O)Cc2ccccc2)c(C#N)c1C` is -7.8% (inactive); for `Cn1c(SCC(=O)N2CCN(c3ccccc3)CC2)nnc1-c1cc2ccccc2o1` it is 79.7% (active).
The figure for `Cc1ccccc1Cn1cc(NC(=O)c2cc(-c3ccco3)on2)cn1` is -0.1% (inactive); for `CSc1nsc(SCC(=O)Nc2cccc(NC(C)=O)c2)n1` it is -3.8% (inactive); for `COc1cc(/C=N/n2c(-c3ccccc3)n[nH]c2=S)cc(OC)c1OC` it is -1.8% (inactive).
Consider `COc1ccc2c(-c3ccccc3)cc(N3CCOCC3)nc2c1`, for which the inhibition was 72.7% (active).
`CCCCOc1ccc(CN2CCSCC2)cc1`: the inhibition is -4.9% (inactive).
The figure for `CCS(=O)(=O)N1CCN(S(=O)(=O)c2ccc3ccccc3c2)CC1` is -9.2% (inactive); for `COc1ccc(C(=O)Nc2cccc(C(=O)N3CCCC3)c2)cc1` it is -7.1% (inactive); for `COCCNC(=O)c1ccc2c(Cl)c3c(nc2c1)CCC3` it is -7.1% (inactive).
The figure for `CC(C)Cc1nc(S(=O)(=O)c2ccc(Cl)cc2)c(N2CCOCC2)o1` is 81.8% (active); for `O=C1C2C(C(=O)N1/N=C/c1ccc([N+](=O)[O-])o1)C1C=CC2C12CC2` (stereo not given) it is -11.3% (inactive); for `O=C(Nc1nccs1)c1ccc(S(=O)(=O)NCC2CCCCC2)cc1` it is 9.6% (inactive).
The result for `COc1ccc(C(=O)NCCNC(C)=O)cc1S(=O)(=O)NCc1ccc(Cl)cc1` reads -8.9% (inactive); that for `Fc1ccccc1Cn1nnc2c(NCCc3ccccn3)ncnc21`, -5.2% (inactive).
Consider `CCCCOc1ccc(CN2CCCCC2)cc1`, for which the inhibition is 67.8% (active).
The figure for `NS(=O)(=O)c1cc(C(=O)OCC(=O)N2CCOCC2)ccc1Cl` is -4% (inactive); for `COC(=O)C1CCN(c2ccc([N+](=O)[O-])cc2)CC1` it is -2.8% (inactive).
The figure for `Cc1ccccc1NC(=S)NC(NC(=O)c1ccccc1C)C(Cl)(Cl)Cl` (stereo not given) is -5.7% (inactive).
The result for `Cc1ccc(N2C(=O)c3ccc(C(=O)O)cc3C2=O)cc1C` reads -1.9% (inactive); that for `O=S(=O)(CCc1ccncc1)C1Cc2cccc3cccc1c23` (stereo not given), -6.1% (inactive).
Turning to `O=C(c1ccco1)N1CCN(C(=O)C2CC(=O)N(c3ccc(Cl)cc3)C2)CC1` (stereo not given), the inhibition is -14.5% (inactive).
The figure for `COc1ccc(NS(=O)(=O)c2ccc3c(c2)[C@H]2C=CC[C@H]2[C@@H](c2ccc(C(=O)O)cc2)N3)cc1` is 4.5% (inactive); for `O=C(O)c1ccc(NC(=S)NC(=O)c2ccc(-c3ccc(Br)cc3)o2)cc1` it is 86.9% (active).
The result for `N#CCN(CC#N)C(=O)C1c2ccccc2Oc2ccccc21` reads -3.9% (inactive).
The figure for `CCc1cccc(NC(=O)C2CCCN(c3ncnc4c3nc3n4CCCCC3)C2)c1` (stereo not given) is -6.4% (inactive); for `CCCCOc1ccc(N(CC(=O)NC(C)C)C(=O)CCC(=O)Nc2ccccn2)cc1` it is -3.4% (inactive).
Consider `Cc1ccc(C(=O)COC(=O)c2cc(=O)[nH]c3ccccc23)cc1`, for which the inhibition is -5.1% (inactive).
Take `O=C(OC1CCOC1=O)c1cccc(S(=O)(=O)N2CCc3ccccc3C2)c1` (stereo not given): the inhibition was -8.2% (inactive).
The result for `O=C(Nc1ccccc1C(=O)NCCc1ccccc1)c1ccco1` reads -1.8% (inactive).
The result for `Clc1ccccc1CNCC1CCCO1` (stereo not given) reads -13.9% (inactive); that for `CCCS(=O)(=O)N1CCc2ccc(NC(=O)C3CCCO3)cc2C1` (stereo not given), -11.2% (inactive).
`O=S(=O)(c1ccc(Br)cc1)c1nc(-c2ccccc2)oc1NCCN1CCOCC1`: the inhibition is -4.8% (inactive).
The figure for `CCOC(=O)c1c(C)[nH]c(C)c1C(=O)CSc1nc2ccccc2n1CC` is -7.1% (inactive); for `O=C(OC1CCCCC1)c1ccc2c(c1)C1C=CCC1C(C(=O)O)N2` (stereo not given) it is 64% (active); for `CCn1ncc(/C=N\NC(=O)COc2cc(C)cc(C)c2)c1C` it is -3.6% (inactive).
For `O=C(NNC(=O)c1cccc(Br)c1)C(=O)N1CCCCC1`, the inhibition is 60% (active).
The figure for `CC(OC(=O)c1ccc(NS(=O)(=O)c2ccc3[nH]c(=O)[nH]c3c2)cc1)C(N)=O` (stereo not given) is -4.3% (inactive).
The figure for `COc1ccc(/C=C2\SC(=S)N(CCCC(=O)Nc3ccc(C(=O)O)cc3)C2=O)cc1OC` is -1.9% (inactive); for `CCc1nc2cc([N+](=O)[O-])c([N+](=O)[O-])cc2[nH]1` it is 54.4% (active); for `CCOC(=O)c1cnc2c(Cl)cccc2c1NCCN1CCOCC1` it is -9.2% (inactive).
The result for `Cc1cc(C)n(C(C)CNS(=O)(=O)c2ccccc2)n1` (stereo not given) reads -6.8% (inactive); that for `COc1cccc2c1NC(C(=O)O)C1CC=CC21` (stereo not given), 1.7% (inactive); that for `CCCNC(=O)c1cccc(Cn2nc(C)c(Br)c2C)c1`, -5.3% (inactive).
Consider `CCOC(=O)CC1(NC(=O)c2cc(COc3ccc(F)c(F)c3)on2)CCCCC1`, for which the inhibition was -5.7% (inactive).
Regarding `CCOC(=O)C1=C(CP(=O)(c2ccccc2)c2ccccc2)NC(=O)NC1c1ccc(OC)cc1` (stereo not given), the inhibition is 4% (inactive).
The result for `Cn1c(SCC(=O)N2CCN(c3ccccc3)CC2)nnc1-c1ccco1` reads -8.2% (inactive); that for `COc1ccc(Cl)cc1-c1nc(N)nc(NC2CCCCC2)n1`, 58.1% (active); that for `COc1ccc(C(=O)Nc2ccc(Cl)cn2)cc1Cl`, 0.7% (inactive).
On to `COc1ccc(C2C(C#N)=C(N)Oc3cc(C)n(CCN4CCOCC4)c(=O)c32)cc1OC` (stereo not given), for which the inhibition was -4.7% (inactive).
Turning to `CC(C)Cn1c(-c2ccco2)n[nH]c1=S`, the inhibition is -1.3% (inactive).
Regarding `Cc1ccc(N2CCN(CCCN3C(=O)C4CCCN4C3=O)CC2)cc1` (stereo not given), the inhibition is 1.4% (inactive).
The result for `CCSc1nnc(NC(=O)C2CCCCC2C(=O)O)s1` (stereo not given) reads 66.2% (active).
The figure for `Cn1c(C(=O)NC2CCCCC2)cc2sccc21` is -4.8% (inactive); for `COc1ccccc1OCC(=O)N(Cc1nc(-c2ccccc2)no1)C(C)C` it is -3.5% (inactive).
The result for `COc1ccccc1N1CCN(C(=O)C2CCN(C(=O)c3ccccc3Cl)CC2)CC1` reads 69.4% (active).
Turning to `COc1cc(/C=C2\SC(=O)N(c3cccc(Cl)c3)C2=O)cc([N+](=O)[O-])c1O`, the inhibition was 92.2% (active).
The figure for `O=C(O)C1Nc2c(cccc2C(F)(F)F)C2C=CCC12` (stereo not given) is -2.1% (inactive).
In the case of `O=C(O)CCN1C(=O)/C(=C/c2ccc(-c3nc4ccccc4s3)o2)SC1=S`, the inhibition is 14.6% (inactive).
The figure for `CC(=O)N(C)c1ccc(NC(=S)Nc2cccc3ccccc23)cc1` is -2.8% (inactive); for `CCCC(=O)NC(=S)Nc1ccccc1F` it is -10.5% (inactive); for `Cc1nc2c(c(=O)n1Cc1ccccc1Cl)c1nc3ccccc3nc1n2Cc1ccco1` it is -4.4% (inactive).
The result for `CC1CCCCN1Cc1ccc(-c2nnn(CC(=O)NC3CCCCC3)n2)cc1` (stereo not given) reads -2.1% (inactive); that for `CC(=O)N(CC(=O)O)c1ccccc1`, -0.7% (inactive).
On to `CCC(=O)Nc1ccc2nc3c(=O)[nH]c(=S)[nH]c3nc2c1`, for which the inhibition is -5.4% (inactive).
The figure for `COc1ccc(C(C#N)(CCC#N)CCC#N)cc1OC` is 56.1% (active).
The figure for `Cn1cccc1Cc1nnc(SCC(=O)Nc2ccccc2F)n1-c1ccc(F)cc1` is 8.3% (inactive); for `CCN(CCO)Cc1csc2ccc(Br)cc12` it is -8.6% (inactive).

Usually inhibition stands for the change of the read-out against control, counted positive when it falls.
